# According to the supplement of paper PMC3334620:
# The full ranking holds about 33,000 sequences; the median of “E-score (-0.5 to 0.5)” is about -0.017, and the highest 2% start at about 0.3. The list comes from a sample in which the highest values are over-represented; it also holds similar and randomly drawn sequences.
# Biological target: T1, Sut1 (UniProt P53032)
# T1 sequence: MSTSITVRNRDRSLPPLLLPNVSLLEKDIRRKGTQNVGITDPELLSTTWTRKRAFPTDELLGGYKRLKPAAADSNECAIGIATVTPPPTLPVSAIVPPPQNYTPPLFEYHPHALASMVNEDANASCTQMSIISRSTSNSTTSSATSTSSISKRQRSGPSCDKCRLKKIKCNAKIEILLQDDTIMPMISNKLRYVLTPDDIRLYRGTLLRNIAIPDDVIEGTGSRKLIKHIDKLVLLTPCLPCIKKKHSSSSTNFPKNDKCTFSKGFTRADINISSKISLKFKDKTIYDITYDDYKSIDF
# Assay: PBM E-score (8-mer binding enrichment) (E-score (-0.5 to 0.5)); higher = stronger / more preferred TF binding
# Conditions: protein concentration: 200 nM; construct: GST-full length
# Procedure: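 Universal 'all 10-mer' protein binding microarrays (Agilent AMADID 015681) probed with GST-tagged S. cerevisiae TFs (full-length or DBD) made by in vitro transcription/translation (PURExpress), about 100-200 nM. Bound TF was detected with fluorescent anti-GST. Each ungapped 8-mer (which stands for itself and its reverse complement) is scored by the PBM enrichment score (E-score), a modified Wilcoxon-Mann-Whitney statistic from -0.5 to +0.5, computed with the Universal PBM Analysis Suite. Scale: above 0.35 generally sequence-specific binding.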
row,Sequence,PBM E-score
1,CACCGTAA,0.0107
2,GTCTCCGA,0.338
3,ATCAAGAG,0.117
4,AGTATATG,0.00722
5,ATACCGGG,0.0371
6,CAAAATAA,0.201
7,GTCCCAAC,-0.138
8,CCGACTCA,0.0266
9,AAGGGTCT,-0.114
10,CAGTTTGG,-0.198
11,AACGGACA,0.24
12,GAACCGGA,0.32
13,GCATGCGA,0.0246
14,GTCGTTGA,-0.0946
15,AATGATAG,0.251
16,ATCTCCGA,0.477
17,CTCCTGAA,-0.0399
18,AATGGCAA,0.0477
19,ATTGAAAA,0.213
20,AACCGTCA,-0.0173
21,CCGGGTTC,-0.0363
22,AGAAATTC,0.126
23,CACAACCA,0.0851
24,CTTATTTA,0.101
25,ACGCGGAC,0.302

row,Sequence,PBM E-score
1,CTAAATTA,0.24
2,AAGCTTAT,0.0714
3,TCTCTAAA,0.107
4,AGTGGCAT,-0.231
5,GCGGACAA,0.23
6,GACCGGCA,-0.308
7,AAATATTC,0.207
8,GTTCGGTA,0.141
9,CCTAACCA,0.0768
10,ACCTCGGA,0.404
11,GGCCGATA,-0.152
12,ACACCTCG,-0.103
13,CTAACTAA,0.142
14,ATTACGGC,-0.0212
15,AGAACCTG,-0.0844
16,ATACTCCG,0.487
17,GAACCGAA,0.13
18,ACGTATTC,-0.0472
19,CGGAGATA,0.458
20,ATGTCCGC,0.282
21,TAATTTAA,0.283
22,AAATAATT,0.338
23,AATTGAAC,0.0105
24,ACCTCAGC,-0.106
25,AACTAGTC,0.0497

row,Sequence,PBM E-score
1,CAGCCTGC,-0.224
2,ATATAGGA,0.0279
3,CTCACAGC,-0.051
4,ATCGCTGC,-0.111
5,AAAATTAT,0.351
6,ATTAAAGA,0.311
7,CGTTGACC,-0.224
8,CTTATATC,0.222
9,CCACTTTA,0.0316
10,ACTCCGTA,0.478
11,CGGACTCA,0.429
12,ATTTTATG,0.13
13,ATTGTCCG,0.359
14,AGTTAGCC,0.177
15,AGCGGACT,0.406
16,CACTCCGC,0.367
17,GCGCAGCA,-0.232
18,AAACGCGC,-0.123
19,ACTGGGGC,-0.231
20,ATTAGATC,0.0421
21,ATCCGAGA,0.198
22,AATTCGGA,0.396
23,CAGTTGAA,-0.00817
24,CGCGGAGA,0.387
25,CAGTTGGC,-0.162

row,Sequence,PBM E-score
1,ATTTCAAA,0.219
2,ACGCGGAT,0.0724
3,AACCTTGA,0.116
4,ACCCTCTA,-0.245
5,CCAGTCCG,0.222
6,TGTAATAA,0.315
7,CCAAGACC,-0.261
8,CATCGGAC,0.37
9,CGGTCTAG,-0.0195
10,ACGGACAT,0.404
11,ACTCCACT,-0.144
12,GAATGATA,0.259
13,GCTCGCAA,-0.101
14,TAGTCCCA,-0.21
15,GTAACGTA,0.0551
16,CGCCGTAG,0.0361
17,AGTTTAAA,0.335
18,AGTACTCC,0.325
19,ATCCGACA,0.0788
20,AAAAGGCA,0.114
21,AAACGGTA,0.0446
22,GGAACCTA,-0.00606
23,AATACTCC,0.199
24,GAACCAGA,-0.185
25,GTCCGGAA,0.402

row,Sequence,PBM E-score
1,CCCGAAAA,0.177
2,CAGAGTCA,-0.379
3,GCACCGGC,-0.0791
4,GCCCGAAC,-0.00475
5,TCTCCAAA,-0.0978
6,ACGCGTCG,0.174
7,CCCGTGCC,-0.126
8,ATCTCGGA,0.368
9,ACTGCAAG,-0.0394
10,ATCTGAGC,0.113
11,ACGCACTA,-0.0472
12,CTGTGCAC,-0.277
13,CGGTCAAG,-0.09
14,ACCAGAGT,-0.256
15,TAATATAA,0.306
16,TGATAAAA,0.283
17,CGGAATAC,0.325
18,GTGCCGAA,0.0728
19,CATTTGCA,0.0495
20,CAGGCTCA,-0.214
21,CTCAGCGA,-0.204
22,GCTCCGGA,0.442
23,TCCGAGGA,0.34
24,GTCCGTGA,0.251
25,GTCTCCAA,-0.0301

row,Sequence,PBM E-score
1,CAGAAATC,0.0914
2,AACCCGAT,-0.0428
3,ATTTCGAA,0.313
4,GACCCGGA,0.204
5,GGGAGACC,-0.235
6,ACCAACCG,0.0755
7,CTGCAAGA,-0.136
8,GATTCGGC,0.0544
9,AATTATTA,0.305
10,AAAATTAG,0.155
11,ATGCCGGA,0.325
12,AGGGGCCG,-0.272
13,ACCAACAA,0.299
14,GAACGGAA,0.166
15,ATTTCAGC,0.137
16,CAACCCGG,-0.157
17,AGACGGCT,-0.121
18,AATTCTGG,-0.0608
19,GGTCCGTA,0.253
20,CATGAGAA,0.0161
21,CCGCTCAA,-0.078
22,AATTATCC,0.1
23,AAAATATA,0.267
24,CGATCCTC,-0.124
25,AAGCCGGA,0.331

row,Sequence,PBM E-score
1,CTGCGTTC,0.0373
2,ATAATAAA,0.339
3,ATCCGAAC,0.213
4,GTTACACA,-0.2
5,GATACGCA,-0.141
6,CCCAGCTC,0.03
7,ACCTCGGC,0.0761
8,ATCCGTAC,0.178
9,CAGATGGG,-0.192
10,GAATTGTA,0.128
11,CTCCGTTA,0.335
12,TACTATAA,0.306
13,CTTGAATA,0.0931
14,CCTCCGGC,0.106
15,ATGCGGAA,0.0745
16,CATACGGG,-0.186
17,GACTCCTC,0.0705
18,TCTGGTAA,-0.0251
19,CACCGATA,0.04
20,GTCGCAAA,0.131
21,TAGCGTCA,-0.116
22,CAACCGGA,0.338
23,AGGTCTAA,-0.0642
